Screens: PubChem, several laboratories
CF NFkB block: blocks PAF-induced NF-kB reporter in cystic fibrosis cells. 360,000 tested, 0.86% active. KKLEB NF-kB-GFP reporter, GFP fluorescence overnight. inhibition, % at 5 µM;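 active = at least 50% inhibition at 5 µM, scaled per plate between neutral and stimulator controls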;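 note: PAF is a Pseudomonas aeruginosa culture filtrate used as stimulus; plate controls were PAF-stimulated DMSO wells for no effect and unstimulated DMSO wells for full effect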
HIF-2a inh: blocks HIF-2a reporter activity; 786-0 RCC cells HIF-2a reporter, luciferase luminescence, overnight; AID 624352; 360,000 tested, 0.72% active; inhibition, % at 18.8 µM;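 active = inhibition of the luminescence signal of 40% or more relative to plate controls, in a single-dose primary screen at 18.75 µM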
KKLEB cytotox: CF airway cell cytotoxicity counter-screen; activity change (cytotoxicity), % at 5 µM; KKLEB CF airway cells viability, ATPlite luminescence, overnight; stronger effect = lower value; cells stimulated with P. aeruginosa culture filtrate; 360,000 tested, 0.36% active;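 active = corrected activity change at or below -50% at 5 µM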
EWS-Fli inh: inhibitors of EWS/Fli oncoprotein transcriptional activity; A673 NR0B1-luciferase reporter, viability-normalised; inhibition, % at 12.6 µM; 350,000 tested, 0.67% active;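 active = mean inhibition of at least 50% after viability correction, with every replicate also passing that limit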;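 note: firefly luciferase signal divided by Alamar Blue viability fluorescence both relative to DMSO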
PAX8 reporter: PAX8 transcriptional activity inhibition. RMG-I TPO-luciferase reporter, SteadyGlo, 24 h. inhibition, % at 12.6 µM. 360,000 tested, 1.2% active. AID 652154;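 active = mean replicate inhibition at least 60% with every replicate also reaching 60%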;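 note: luciferase light reporting Pax8 driven TPO promoter activity; plate controls were median of neutral control wells for no effect and mitoxantrone controls for full effect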
CF NFkB inh conf: CF NF-kB inhibition confirmation, single concentration | shares compounds with CF NFkB block | 1,300 tested, 64% active | KKLEB CF airway cells, PAF-induced NF-kB-GFP fluorescence, overnight | inhibition, % at 5 µM; in the data active = inhibition above about 40%;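 note: stimulus PAF is a Pseudomonas aeruginosa filtrate and not platelet activating factor; plate controls were DMSO wells with stimulus for no effect and unstimulated DMSO wells for full effect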
Starred values were filed as active, the others as inactive; nt = no result shown. Sampled rows, rich in hits. Any-hit rate of the full collection: about 2.1%.

SMILES | CF NFkB block | HIF-2a inh | KKLEB cytotox | EWS-Fli inh | PAX8 reporter | CF NFkB inh conf
Cc1ccc2c(c1)C(=O)C(=O)N2Cc1ccc(Cl)cc1 | 53.5* | -5.2 | -12.5 | 11.7 | 14.1 | 32.9
COc1ccc(-c2cc(=O)oc3c(C)c(OC(=O)c4cccs4)ccc23)cc1 | 72.2* | 6.9 | 12.1 | -2.3 | 13.0 | 96.2*
Nc1nccc(-c2ccc(-n3cnc4ccccc43)cc2)n1 | 76.7* | -140.2 | -9.4 | -50.5 | -119.1 | 80.2*
C[C@@H]1CN([C@@H](C)CO)C(=O)c2cc(C#Cc3ccccc3)cnc2O[C@@H]1CN(C)C(=O)CN(C)C | nt | nt | nt | 2.7 | nt | nt
O=C1NC(=O)C(=CC=Cc2ccccc2)S1 | -7.6 | -214.1 | -16.9 | -9.4 | -103.2 | nt
O=C(NCCN1CCN(c2ccccc2)CC1)c1cccc(Br)c1 | 52.3* | 3.9 | -14.3 | nt | nt | 52.9*
COC(=O)C1=C(C(=O)OC)[C@@H]2N(C)c3ccccc3[C@@]23C[C@@H](C(=O)OC)N(C(=O)c2cccs2)C3=N1 | 30.1 | 6.4 | -6.2 | 6.6 | 15.3 | nt
Cc1nccc(-c2ccc(-n3cnc4ccccc43)cc2)n1 | 45.7 | -74.9 | -7.5 | nt | nt | nt
CO[C@H]1CN(C)C(=O)c2ccc(NC(C)=O)cc2OC[C@H](C)N(CCc2ccccc2)C[C@@H]1C | nt | nt | nt | -3.4 | nt | nt
COc1ccccc1-c1cnc2c(c1)C(=O)N([C@H](C)CO)C[C@H](C)[C@H](CN(C)C(=O)CC1CC1)O2 | nt | nt | nt | 11.5 | nt | nt
N#Cc1cccc(NC(=O)c2nc(-c3ccccc3)n(-c3ccccc3)n2)c1 | 11.7 | 8.8 | -6.6 | nt | 26.7 | nt
c1ccc(C2[C@H]3CN(Cc4cccnc4)[C@H](c4ccccc4)C34CC2(c2ccccc2)C4)cc1 (stereo not given in full) | 53.4* | -19.4 | -19.0 | 15.2 | 8.7 | 4.8
COc1ccccc1NC(=O)N[C@@H]1C=C[C@@H](CC(=O)N[C@@H](C)c2ccccc2)O[C@H]1CO | nt | nt | nt | -7.0 | 11.0 | nt
O=S1(=O)CC=C(CSC(=S)NC2CCS(=O)(=O)C2)C1 (stereo not given) | 51.4* | 38.2 | -11.1 | -21.1 | 1.0 | 95.8*
COc1ccc(-n2c(C)cc3cc(OC(C)=O)ccc32)cc1 | 57.2* | -75.9 | -11.4 | -28.9 | -28.7 | 57.6*
CC(C)C[C@@H](CO)N(Cc1ccccc1)S(=O)(=O)N(Cc1ccccc1)[C@H](CO)CC(C)C | 40.3 | -5.1 | -19.6 | nt | nt | nt
O=C(Nc1ccc(Cl)cc1)c1nc[nH]c1C(=O)NCCCCNC(=O)c1[nH]cnc1C(=O)Nc1ccc(Cl)cc1 | 79.3* | -11.5 | -12.9 | 5.4 | -5.9 | 102.0*
O=C(/C=C/c1ccccc1Cl)c1ccc(O)cc1 | 59.2* | -237.0 | -9.8 | -38.8 | -57.9 | -37.9
O=[N+]([O-])c1ccc(CSc2nnc(Cc3ccccc3)o2)cc1 | -12.0 | 13.9 | 3.6 | 14.4 | 6.1 | nt
O=C(/C=C/c1ccccc1)c1c[nH]c2ccccc12 | 4.8 | -233.2 | -41.7 | -118.3 | -11.7 | nt
CCOc1ccc(-n2cc(-c3ccccc3)c3c(N4CCOCC4)ncnc32)cc1 | 91.0* | 17.7 | -19.7 | 3.5 | 3.4 | 95.4*
COc1ccccc1NC(=O)N1CCCCN2[C@H](CO)[C@@H](c3ccc(C#CC4CC4)cc3)[C@@H]2C1 | nt | nt | nt | -3.6 | 14.8 | nt
C[C@H](CO)N1C[C@H](C)[C@@H](CN(C)S(=O)(=O)c2ccccc2)Oc2ccc(NS(=O)(=O)c3ccc(Cl)cc3)cc2C1=O | nt | nt | nt | -7.1 | -16.9 | nt
O=C1NC(=O)C(=Cc2ccc(Cl)cc2Cl)S1 | 53.9* | -222.7 | 7.1 | -36.5 | -126.4 | 37.5
Cc1ccc(NS(=O)(=O)c2ccc(-c3cnc(C4CC4)o3)cc2)c(C)c1 | 65.1* | 12.0 | -13.4 | 52.1* | 40.1 | 65.1*
CC(=O)c1cccc(NC(=O)COC(=O)c2ccc(S(C)(=O)=O)c([N+](=O)[O-])c2)c1 | 62.6* | 14.4 | -0.9 | 9.6 | 21.4 | 43.2*
CCCNC(=O)Nc1ccc2c(c1)OC[C@@H](C)N(C(=O)CC)C[C@H](C)[C@H](OC)CN(C)C2=O | nt | nt | nt | -3.4 | nt | nt
